Compound activity deposited in PubChem BioAssay by National Center for Advancing Translational Sciences (NCATS).
Pf Dd2 growth = qHTS Primary assay for Inhibitors of Plasmodium falciparum Dd2 growth in vitro | P. falciparum Dd2 growth, SYBR Green, 72 h | Potency, µM (doses to about 28.9 µM), hits mostly inhibitors | 120,000 tested, 4.3% active; active = well fitted inhibition curve with a large enough effect; note: nearly all actives have a fitted effect of over 65% in size
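Readout: SYBR Green fluorescence, 485 nm excitation, 535 nm emission, after ~16 h lysis at 37C. Before that, Dd2-infected red cells (2.5% hematocrit) grew 72 h with compound, 29 uM top final concentration.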
Numbers stand for hits; i = inactive; ! = a repeat was not active; [ ] = another dose, or the depositor's remark. This excerpt belongs to a sample that is enriched for hits.

SMILES	Pf Dd2 growth
Cc1ccccc1-c1cnc2[nH]cc(CC(=O)NC3CC3)c2c1	i
Cc1ccccc1NC(=O)N1c2ccccc2CC1c1noc(C2CCOCC2)n1 (stereo unspecified)	i
O=C(CC1CCCN(c2cnn(CC3CC3)c(=O)c2)C1)N1CCN(c2ccccc2)CC1 (stereo unspecified)	i
CN(C)C(=O)c1cccnc1OC1CCN(C(=O)c2ccccc2Br)C1 (stereo unspecified)	i
COc1ccc(CN2C[C@@H](CO)[C@H](c3nc(C)no3)C2)cc1OC	i
COC(=O)C(=O)N1CC[C@H]2NC(=O)N(c3ccccc3)C(=O)[C@H]21	i
CCN(Cc1cccc2cnccc12)CC1CCCN(CCc2cccc(F)c2)C1 (stereo unspecified)	2.24µM
COc1cc(-c2oc3ccc(C)cc3c(=O)c2O)cc(OC)c1OC	12.6µM
COc1ccc(-c2nc3cc(C)ccc3cc2CN2CCC[C@H]2C(N)=O)cc1OC	i
CCOC(=O)c1ccc(NC(=O)C(CC)Sc2nncn3c2cc2oc(C)cc23)cc1 (stereo unspecified)	10µM
Cc1cc(CN2CCN(c3cccc(C)c3C)CC2)cs1	i
C[S+](=O)([O-])N1CC2(Cc3ccccc31)CN(C(=O)c1ccc(Cl)nc1)C2	i
COc1cccc(N2C(=O)NC(=NC3CCCCC3)C23CCCN([S+](=O)([O-])c2cccc(C(F)(F)F)c2)C3)c1 (stereo unspecified)	13µM
CC(C)(C)c1coc([C@@H]2COCCN2Cc2cnc[nH]2)n1	i
Oc1ccccc1CN1CCNc2cnc(OCc3cccnc3)cc2C1	i
O=C1CN(C(=O)c2ccc(S(=O)(=O)N3CCCC3)cc2)C(c2ccccc2)c2cc(F)ccc2N1 (stereo unspecified)	i
COc1ccc(-c2noc(-c3cccn3CC(=O)Nc3cc(Cl)c(OC)cc3OC)n2)cc1F	i
CNC(C)c1ccc(Oc2ccccc2)cc1 (stereo unspecified)	11µM
CC(C)CC(=O)NCC1Cn2cccc2C(=O)N1Cc1ccccc1 (stereo unspecified)	i
CC(=O)Nc1ccc(CN2CCC[C@H]2c2nc(-c3ccc(N4CCC(C(N)=O)CC4)nc3)no2)cc1	i
Cc1cc(C)c(S(=O)(=O)NCCn2c(C)cnc2C2CC2)cc1C	11µM
CCOC(=O)c1[nH]c(C)c(CCC(=O)N2CCN(c3cccc(C)c3C)CC2)c1C	0.35µM
Cc1ccc(CCNC(=O)Cn2nc(C)n(CCc3ccccc3)c2=O)o1	i
Cc1cc(C(N)=O)c(-c2c(C)n[nH]c2C)nc1C	i
COc1ccc(-c2noc(-c3nc(-c4cccnc4)no3)n2)cc1OC	i
SMILES	Pf Dd2 growth
COC(=O)[C@@H]1C[C@H](NS(=O)(=O)c2cc(OC)ccc2OC)CN1C	i
COc1ccc(-c2cn3cc(C(=O)NCC(N)=O)nc3c(=O)n2CC2CC2)c(F)c1	i
Cc1noc(-c2cn(C3CCN(C(=O)C4(c5ccccc5)CC4)CC3)nn2)n1	i
Cc1ccc(-n2nc(C)c([C@@H]3C=C[C@@H](NS(=O)(=O)c4cccs4)C3)c2C)cc1Cl	11µM
Cc1ccc(-n2nc3c(N4CCCC(C(=O)NCc5ccc(Cl)cc5)C4)nnc(C)c3c2C)cc1 (stereo unspecified)	i
O=C(Nc1cccc(C(F)(F)F)c1)O[C@@H]1CO[C@H]2[C@@H]1OC[C@@H]2NS(=O)(=O)c1cccc2cccnc12	i
CN1C(=O)C2(c3ccccc31)N(c1ccc(Br)cc1)C(=O)CS2(=O)=O (stereo unspecified)	i
CS(=O)(=O)c1cnc(NCc2ncc[nH]2)nc1C1CCCNC1 (stereo unspecified)	i
COc1ncc(-c2cc3c(nc2OC)nc(CCc2ccccc2)n3C)cn1	7.9µM
COc1ccc(CN2Cc3cc(NC(=O)c4ccc(F)cc4)ccc3OC(C)C2=O)c(OC)c1 (stereo unspecified)	i
CCc1nc2c(c(-c3ccc(Cl)cc3)n1)CCN(C(=O)c1ccccc1OC)CC2	i
Oc1ccccc1CN1CCNc2cnc(Nc3ccccc3)cc2C1	i
Cc1ccc(CN2CCc3nc(Nc4ccc5c(c4)OCCO5)ncc3C2)cc1	i
CN1CCCCCC(O)c2cc(C(=O)NC3CCN(Cc4ccccc4)CC3)ccc21 (stereo unspecified)	i
COc1ccc(-c2cc(N3CCC(NC(=O)Cc4ccccc4OC)CC3)n[nH]2)cc1	i
O=C(CCc1c[nH]c2ccccc12)N1CCC2(CCCCO2)CC1	i
Cc1nn2c(c1-c1ccccc1C(C)C)N(C(=O)Cc1ccc(O)cc1)CCC2	i
CCN(CC)C(=O)C1CCN(c2nnc(C)c3c(C)n(-c4ccc(Cl)cc4)nc23)CC1	i[5.79 µM]
O=C(CCC1CCCN(S(=O)(=O)c2ccccc2)C1)NC1CC1 (stereo unspecified)	i
C#CCNC(=O)c1onc(-c2ccc(F)cc2)c1[C@H](C)O	i
CC(C)c1noc(-c2cn(C3CCN(C(=O)c4ccc(Cl)cc4)C3)nn2)n1 (stereo unspecified)	i
CCOc1ccc(CC(=O)N2CCC(C3CCNC3)CC2)cc1OCC (stereo unspecified)	i
CCc1nc2c(c(-c3ccc(O)cc3)n1)CCN(C(=O)Nc1ccc(Cl)cc1)CC2	i
